Assay results as given in the supplement of paper PMC11732987, “Enantioselective OTUD7B fragment discovery through chemoproteomics screening and high-throughput optimisation” (Communications Chemistry, 2025).

Tests used:
Assay in all cases: log2 ratio of Biotin-Ahx-Ub-VS probe labelling (fragment/DMSO); higher = less target engagement (more negative = stronger competition), active = hit call of the paper (q ≤ 0.05, log2 ratio ≤ -1)
Conditions in all cases: compound concentration: 200 uM; treatment time: 3 h
OTUD6B = target: T1, OTUD6B (UniProt Q8N6M0)
T1 sequence (whole entry): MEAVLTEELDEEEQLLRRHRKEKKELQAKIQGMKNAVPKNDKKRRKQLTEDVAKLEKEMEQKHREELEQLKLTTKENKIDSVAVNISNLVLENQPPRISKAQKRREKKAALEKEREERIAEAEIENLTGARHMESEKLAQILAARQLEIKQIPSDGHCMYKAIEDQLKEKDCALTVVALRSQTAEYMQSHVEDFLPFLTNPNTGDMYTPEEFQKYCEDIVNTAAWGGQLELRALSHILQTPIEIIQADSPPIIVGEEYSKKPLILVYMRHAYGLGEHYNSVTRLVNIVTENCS
Method in brief: (§1)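 Fragment (200 µM) or vehicle was incubated for 3 h with triplicate HEK293T lysate samples of 495 µg, which were then treated with Biotin-Ahx-Ub-VS at 0.5 µM final for 1 h. Labelled DUBs were enriched on NeutrAvidin, digested with LysC and trypsin, and analysed by diaPASEF LC-MS/MS. Values are average log2 fragment/vehicle ratios from an unpaired t-test on global-median-normalised Spectronaut label-free quantities, using proteins with ≥2 unique peptides.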

OTUD7B = target: T2, OTUD7B (UniProt Q6GQQ9)
T2 sequence (whole entry): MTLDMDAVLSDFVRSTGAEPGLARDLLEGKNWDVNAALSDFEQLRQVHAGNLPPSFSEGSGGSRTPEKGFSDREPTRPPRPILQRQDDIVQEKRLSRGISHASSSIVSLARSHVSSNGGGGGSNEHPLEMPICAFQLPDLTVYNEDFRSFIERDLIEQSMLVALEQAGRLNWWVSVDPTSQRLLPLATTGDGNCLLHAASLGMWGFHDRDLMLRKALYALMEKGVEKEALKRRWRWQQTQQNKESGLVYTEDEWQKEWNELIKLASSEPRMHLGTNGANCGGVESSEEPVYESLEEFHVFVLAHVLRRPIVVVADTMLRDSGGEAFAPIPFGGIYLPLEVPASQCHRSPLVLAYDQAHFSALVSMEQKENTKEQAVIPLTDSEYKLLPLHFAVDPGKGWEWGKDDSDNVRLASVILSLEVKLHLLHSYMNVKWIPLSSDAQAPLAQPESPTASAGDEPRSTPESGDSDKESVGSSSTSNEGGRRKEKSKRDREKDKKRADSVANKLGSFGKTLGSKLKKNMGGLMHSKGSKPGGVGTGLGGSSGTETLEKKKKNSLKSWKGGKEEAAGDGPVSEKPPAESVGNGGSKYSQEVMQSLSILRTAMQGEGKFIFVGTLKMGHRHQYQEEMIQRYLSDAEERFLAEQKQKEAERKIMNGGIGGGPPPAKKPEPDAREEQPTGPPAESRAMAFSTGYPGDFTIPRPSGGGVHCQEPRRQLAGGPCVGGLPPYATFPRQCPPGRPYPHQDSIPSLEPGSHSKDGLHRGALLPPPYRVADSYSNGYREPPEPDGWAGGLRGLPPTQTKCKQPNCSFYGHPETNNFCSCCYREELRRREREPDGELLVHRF
Method in brief: as §1

PRPF8 = PRPF8 (UniProt Q6P2Q9)
Method in brief: as §1

PSMD7 = target: T3, PSMD7 (UniProt P51665)
T3 sequence (whole entry): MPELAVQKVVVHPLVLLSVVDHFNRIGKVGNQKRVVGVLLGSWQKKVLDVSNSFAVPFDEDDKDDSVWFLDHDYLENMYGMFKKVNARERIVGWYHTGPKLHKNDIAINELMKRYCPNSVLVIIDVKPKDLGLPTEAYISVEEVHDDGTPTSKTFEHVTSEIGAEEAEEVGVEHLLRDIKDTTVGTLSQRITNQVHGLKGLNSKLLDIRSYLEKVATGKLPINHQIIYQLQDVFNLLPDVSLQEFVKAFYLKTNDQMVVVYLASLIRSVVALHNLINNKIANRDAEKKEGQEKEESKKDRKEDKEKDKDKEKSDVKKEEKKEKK
Method in brief: as §1

UCHL1 = UCHL1 (UniProt P09936)
UCHL1, sequence (P09936 whole entry, looked up): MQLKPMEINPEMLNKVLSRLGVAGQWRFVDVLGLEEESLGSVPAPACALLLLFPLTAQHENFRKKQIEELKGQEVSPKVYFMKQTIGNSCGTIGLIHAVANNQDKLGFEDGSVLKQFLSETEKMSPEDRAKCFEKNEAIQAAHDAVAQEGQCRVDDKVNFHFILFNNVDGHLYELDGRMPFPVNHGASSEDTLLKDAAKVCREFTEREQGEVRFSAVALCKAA
Method in brief: as §1

UCHL3 = target: T4, UCHL3 (UniProt P15374)
T4 sequence (whole entry): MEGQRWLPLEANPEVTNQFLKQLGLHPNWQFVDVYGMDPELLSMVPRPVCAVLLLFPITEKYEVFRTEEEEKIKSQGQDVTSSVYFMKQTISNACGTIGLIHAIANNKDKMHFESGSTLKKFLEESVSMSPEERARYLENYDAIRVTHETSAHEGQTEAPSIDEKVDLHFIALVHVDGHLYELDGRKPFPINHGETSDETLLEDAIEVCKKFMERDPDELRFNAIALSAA
Method in brief: as §1

UCHL5 = target: T5, UCHL5 (UniProt Q9Y5K5)
T5 sequence (whole entry): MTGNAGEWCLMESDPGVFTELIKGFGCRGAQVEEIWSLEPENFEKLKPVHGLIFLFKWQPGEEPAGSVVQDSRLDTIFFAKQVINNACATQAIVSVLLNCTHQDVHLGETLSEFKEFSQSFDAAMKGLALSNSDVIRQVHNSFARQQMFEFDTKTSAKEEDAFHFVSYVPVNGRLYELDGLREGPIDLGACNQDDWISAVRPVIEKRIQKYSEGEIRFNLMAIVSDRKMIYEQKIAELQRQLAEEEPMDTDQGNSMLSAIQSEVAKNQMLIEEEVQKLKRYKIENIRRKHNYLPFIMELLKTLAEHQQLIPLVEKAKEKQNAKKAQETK
Method in brief: as §1

USP10 = USP10 (UniProt Q14694)
USP10, sequence (Q14694 whole entry): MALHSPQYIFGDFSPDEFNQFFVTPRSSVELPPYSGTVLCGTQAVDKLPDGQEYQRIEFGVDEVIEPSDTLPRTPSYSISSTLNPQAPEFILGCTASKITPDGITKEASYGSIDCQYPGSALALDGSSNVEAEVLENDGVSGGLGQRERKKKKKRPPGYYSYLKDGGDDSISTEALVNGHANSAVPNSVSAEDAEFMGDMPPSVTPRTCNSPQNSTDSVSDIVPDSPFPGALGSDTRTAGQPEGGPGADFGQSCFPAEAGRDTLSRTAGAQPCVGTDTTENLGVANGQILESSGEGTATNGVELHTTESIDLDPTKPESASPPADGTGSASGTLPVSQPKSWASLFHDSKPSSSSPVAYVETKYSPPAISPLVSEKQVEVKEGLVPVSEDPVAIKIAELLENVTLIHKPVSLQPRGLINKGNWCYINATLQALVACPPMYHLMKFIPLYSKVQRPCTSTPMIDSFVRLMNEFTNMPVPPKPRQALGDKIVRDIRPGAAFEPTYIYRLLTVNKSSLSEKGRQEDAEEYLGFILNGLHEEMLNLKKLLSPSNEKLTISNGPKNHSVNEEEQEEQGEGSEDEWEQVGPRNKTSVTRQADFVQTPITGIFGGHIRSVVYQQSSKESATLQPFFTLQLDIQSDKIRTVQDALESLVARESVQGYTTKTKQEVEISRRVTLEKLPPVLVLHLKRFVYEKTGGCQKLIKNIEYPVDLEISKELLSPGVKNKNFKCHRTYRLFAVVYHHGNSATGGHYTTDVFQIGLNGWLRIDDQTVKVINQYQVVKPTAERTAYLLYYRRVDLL
Method in brief: as §1

USP15 = target: T6, USP15 (UniProt Q9Y4E8)
T6 sequence (whole entry): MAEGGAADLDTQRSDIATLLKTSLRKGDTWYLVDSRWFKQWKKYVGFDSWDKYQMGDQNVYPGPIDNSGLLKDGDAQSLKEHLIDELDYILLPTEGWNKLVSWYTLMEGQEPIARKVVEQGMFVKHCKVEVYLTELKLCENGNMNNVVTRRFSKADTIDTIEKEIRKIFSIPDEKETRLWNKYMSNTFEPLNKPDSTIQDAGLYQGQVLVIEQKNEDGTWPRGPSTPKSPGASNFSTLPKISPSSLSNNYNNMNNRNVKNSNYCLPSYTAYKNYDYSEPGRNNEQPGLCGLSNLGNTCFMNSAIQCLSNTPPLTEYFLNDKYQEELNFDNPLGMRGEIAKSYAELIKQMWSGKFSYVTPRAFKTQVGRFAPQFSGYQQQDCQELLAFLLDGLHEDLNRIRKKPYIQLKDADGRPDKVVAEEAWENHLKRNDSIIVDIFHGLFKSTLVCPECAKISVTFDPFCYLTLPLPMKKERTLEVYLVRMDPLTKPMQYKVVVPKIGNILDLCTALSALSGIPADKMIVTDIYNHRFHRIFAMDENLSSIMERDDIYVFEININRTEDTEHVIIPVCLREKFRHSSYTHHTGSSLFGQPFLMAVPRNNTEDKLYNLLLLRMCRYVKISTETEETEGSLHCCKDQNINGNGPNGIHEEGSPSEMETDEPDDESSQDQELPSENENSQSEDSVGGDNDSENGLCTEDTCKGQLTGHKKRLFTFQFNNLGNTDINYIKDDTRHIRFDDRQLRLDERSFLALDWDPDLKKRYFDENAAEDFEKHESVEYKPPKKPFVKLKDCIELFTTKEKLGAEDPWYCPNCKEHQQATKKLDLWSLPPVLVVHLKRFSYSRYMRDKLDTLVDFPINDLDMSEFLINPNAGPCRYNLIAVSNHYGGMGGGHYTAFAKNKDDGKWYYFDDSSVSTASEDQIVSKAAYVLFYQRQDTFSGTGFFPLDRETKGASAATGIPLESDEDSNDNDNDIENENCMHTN
Method in brief: as §1

USP16 = USP16 (UniProt Q9Y5T5)
USP16, sequence (Q9Y5T5 whole entry, looked up): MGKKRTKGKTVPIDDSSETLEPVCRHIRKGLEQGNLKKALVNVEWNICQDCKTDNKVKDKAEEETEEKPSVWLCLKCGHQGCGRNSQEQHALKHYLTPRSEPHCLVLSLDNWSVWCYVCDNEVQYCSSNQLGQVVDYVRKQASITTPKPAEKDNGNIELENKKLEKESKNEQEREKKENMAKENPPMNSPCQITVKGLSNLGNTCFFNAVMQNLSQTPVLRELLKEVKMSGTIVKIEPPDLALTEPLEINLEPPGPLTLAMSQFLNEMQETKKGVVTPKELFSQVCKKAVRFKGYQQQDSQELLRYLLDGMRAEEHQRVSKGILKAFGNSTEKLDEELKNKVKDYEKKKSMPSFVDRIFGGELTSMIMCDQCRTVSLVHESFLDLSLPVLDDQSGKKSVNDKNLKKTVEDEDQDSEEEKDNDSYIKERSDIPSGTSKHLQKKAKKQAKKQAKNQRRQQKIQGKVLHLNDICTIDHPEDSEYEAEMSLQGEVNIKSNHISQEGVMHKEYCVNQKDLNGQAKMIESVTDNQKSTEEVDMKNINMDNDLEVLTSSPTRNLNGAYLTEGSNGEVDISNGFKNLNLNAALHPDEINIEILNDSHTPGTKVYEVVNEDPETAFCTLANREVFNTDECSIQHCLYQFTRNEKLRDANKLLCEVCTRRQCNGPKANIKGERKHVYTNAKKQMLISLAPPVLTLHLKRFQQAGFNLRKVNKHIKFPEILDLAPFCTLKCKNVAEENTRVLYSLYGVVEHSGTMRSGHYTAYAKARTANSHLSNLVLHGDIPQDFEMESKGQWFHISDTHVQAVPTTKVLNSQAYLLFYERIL
Method in brief: as §1

Measured: log2 ratio of Biotin-Ahx-Ub-VS probe labelling

O=C(CCl)N1CCOCC1C1CC1 (stereo not given)
inactive: OTUD6B -0.211 | OTUD7B -0.512 | PRPF8 -0.182 | PSMD7 -0.142 | UCHL3 0.225 | UCHL5 -0.257 | USP10 -0.0983 | USP15 -0.122 | USP16 -0.345
active: UCHL1 -1.92
